Structures are written as SMILES. Records with an inconclusive call do not appear. The source holds several records for some structures; these can differ, active in one and inactive in another. Active and inactive are the calls of the source. Unless noted, the call rests on the fitted dose curve; in most records, active means well fitted curve in the direction sought with a large enough effect in the repeat runs; inconclusive means weak or mixed curves; inactive means no such curve, though single readings can be large; an effect the other way counts as inactive or inconclusive.

Assay [1] can be described thus: qHTS assay to identify small molecule agonists of the peroxisome proliferator-activated receptor delta (PPARd) signaling pathway - cell viability counter screen (AID 743211). Further: nearly all actives have a fitted effect of over 55% in size. Further: potency means the concentration at half of the fitted maximal effect. The method, boiled down: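 Viability was measured as CellTiter-Glo luminescence (30 min, room temperature) in the same wells as the beta-lactamase readout. GeneBLAzer PPARd UAS-bla HEK293H cells received compound after 5 h plating and were incubated 17 h at 37 C.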
For orientation: In qHTS, concentration-response curves come from the screen itself.

Assay [2] deals with Peroxisome proliferator-activated receptor delta (Homo sapiens) (UniProt Q03181). The assay is described as follows: qHTS assay to identify small molecule agonists of the peroxisome proliferator-activated receptor delta (PPARd) signaling pathway (AID 743212; calls by dose curve). Summed up:
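Tox21 library screened in GeneBLAzer PPARd UAS-bla HEK293H cells. After compound treatment at 37 C, a FRET-based beta-lactamase substrate was applied for 2 h and fluorescence recorded.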

A short description of assay [3]: qHTS assay to identify small molecule antagonists of the peroxisome proliferator-activated receptor delta (PPARd) signaling pathway - cell viability counter screen (AID 743213). Further: nearly all actives have a fitted effect of over 50% in size. Further: potency means the concentration at half of the fitted maximal effect. Summed up:
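HEK293H cells with the PPARd UAS-bla reporter, co-treated 17 h at 37 C with compounds and L165041 (300 nM final), were lysed with CellTiter-Glo. Luminescence indicated viable cell content.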

The target in assay [4] is Peroxisome proliferator-activated receptor delta (Homo sapiens) (UniProt Q03181). The assay is described as follows: qHTS assay to identify small molecule antagonists of the peroxisome proliferator-activated receptor delta (PPARd) signaling pathway (AID 743215; active means well fitted inhibition curve with a large enough effect in the signal ratio in the repeat runs, not every such curve was filed as active; the % refers to the signal ratio;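 further: cells stimulated with agonist L165041 at 300 nM final during compound exposure; series mostly up to about 62 µM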). The method, boiled down:
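Screen format: qHTS, antagonist mode. HEK293H PPARd-bla cells received compound and 300 nM L165041 (final), 17 h, 37 C. Beta-lactamase detected via FRET substrate fluorescence, 2 h, room temperature.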

Assay [5] in a line: qHTS assay to identify small molecule agonists of the farnesoid-X-receptor (FXR) signaling pathway - cell viability counter screen (AID 743218). Further: nearly all actives have a fitted effect of over 45% in size. Further: potency means the concentration at half of the fitted maximal effect. Summed up:
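Same-well cytotoxicity check on FXR-UAS-bla HEK 293T cells: 5 h attachment, 16 h compound at 37 C, CellTiter-Glo luminescence read at room temperature after 30 min.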

Assay [6] is described as follows: qHTS assay to identify small molecule antagonists of the farnesoid-X-receptor (FXR) signaling pathway - cell viability counter screen (AID 743221; active means well fitted cell-killing curve with a large enough effect in the repeat runs, not every such curve was filed as active; further: nearly all actives have a fitted effect of over 50% in size). Summed up:
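Cytotoxicity counter screen run in the FXR-bla reporter wells: HEK 293T cells exposed to compound with 50 uM (final) chenodeoxycholic acid for 16 h, 37 C, then viability measured by CellTiter-Glo luminescence after 30 min, room temperature.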

The target of assay [7] is Vitamin D3 receptor (Homo sapiens) (UniProt P11473). The assay is described as follows: qHTS assay to identify small molecule agonists of the vitamin D receptor (VDR) signaling pathway (AID 743222; calls by dose curve). The method, boiled down: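 Using LiveBLAzer B/G FRET detection, agonism was scored in VDR-bla cells exposed overnight (16 h, 37C) to DMSO-dissolved compounds; substrate incubation was 2 h at room temperature.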

The target is the same in assay [8]. The assay is described as follows: qHTS assay to identify small molecule antagonists of the vitamin D receptor (VDR) signaling pathway (AID 743223; active means well fitted inhibition curve with a large enough effect in the signal ratio in the repeat runs, not every such curve was filed as active; the % refers to the signal ratio). Summed up: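 Antagonist mode: compound added to VDR-bla cells alongside agonist 1alpha,25-dihydroxyvitamin D3 (3 nM final), incubation 16 h at 37C. Read-out is LiveBLAzer FRET fluorescence, 2 h at room temperature.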

Assay [9] has as its target Bile acid receptor (Homo sapiens) (UniProt Q96RI1). The assay is described as follows: qHTS assay to identify small molecule agonists of the farnesoid-X-receptor (FXR) signaling pathway (AID 743220; active means well fitted activation curve with a large enough effect in the signal ratio in the repeat runs, not every such curve was filed as active; the % refers to the signal ratio). Summed up:
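FXR-UAS-bla HEK 293T cells carrying a UAS-driven beta-lactamase reporter were plated for 5 h at 37C/5% CO2, then exposed to DMSO-dissolved Tox21 10K compounds for 16 h at 37C. A LiveBLAzer B/G FRET substrate was loaded for 2 h at room temperature before fluorescence reading.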

The target is the same in assay [10]. The assay is described as follows: qHTS assay to identify small molecule antagonists of the farnesoid-X-receptor (FXR) signaling pathway (AID 743217; active means well fitted inhibition curve with a large enough effect in the signal ratio in the repeat runs, not every such curve was filed as active; the % refers to the signal ratio). The method, boiled down:
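Quantitative HTS, beta-lactamase reporter format: FXR-UAS-bla HEK 293T cells co-treated 16 h at 37 °C with compounds and 50 uM final chenodeoxycholic acid, then read by B/G FRET fluorescence.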

Vitamin D3 receptor (Homo sapiens), sequence (P11473 whole entry, looked up): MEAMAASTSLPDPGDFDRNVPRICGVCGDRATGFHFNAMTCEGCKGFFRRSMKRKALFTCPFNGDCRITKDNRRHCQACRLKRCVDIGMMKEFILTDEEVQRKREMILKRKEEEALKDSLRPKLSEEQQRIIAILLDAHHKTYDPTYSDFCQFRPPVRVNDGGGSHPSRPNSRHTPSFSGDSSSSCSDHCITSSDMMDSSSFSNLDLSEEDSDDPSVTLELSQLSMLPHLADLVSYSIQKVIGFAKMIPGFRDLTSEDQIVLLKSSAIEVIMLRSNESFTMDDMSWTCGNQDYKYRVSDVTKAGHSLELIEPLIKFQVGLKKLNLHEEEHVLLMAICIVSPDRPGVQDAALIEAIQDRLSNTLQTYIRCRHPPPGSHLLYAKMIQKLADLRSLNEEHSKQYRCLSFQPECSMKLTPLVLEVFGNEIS
Peroxisome proliferator-activated receptor delta (Homo sapiens), sequence (Q03181 whole entry, looked up): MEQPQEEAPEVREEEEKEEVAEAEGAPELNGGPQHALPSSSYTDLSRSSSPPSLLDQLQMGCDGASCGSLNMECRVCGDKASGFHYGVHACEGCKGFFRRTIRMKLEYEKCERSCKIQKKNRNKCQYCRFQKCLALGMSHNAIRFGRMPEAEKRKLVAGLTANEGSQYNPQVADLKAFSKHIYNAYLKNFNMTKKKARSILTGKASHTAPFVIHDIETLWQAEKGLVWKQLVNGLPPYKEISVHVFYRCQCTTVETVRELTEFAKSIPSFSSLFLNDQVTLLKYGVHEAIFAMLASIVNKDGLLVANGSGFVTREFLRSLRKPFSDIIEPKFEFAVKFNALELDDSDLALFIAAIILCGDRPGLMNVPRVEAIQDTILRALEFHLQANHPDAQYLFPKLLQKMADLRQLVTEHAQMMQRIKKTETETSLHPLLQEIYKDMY
Bile acid receptor (Homo sapiens), sequence (Q96RI1 whole entry, looked up): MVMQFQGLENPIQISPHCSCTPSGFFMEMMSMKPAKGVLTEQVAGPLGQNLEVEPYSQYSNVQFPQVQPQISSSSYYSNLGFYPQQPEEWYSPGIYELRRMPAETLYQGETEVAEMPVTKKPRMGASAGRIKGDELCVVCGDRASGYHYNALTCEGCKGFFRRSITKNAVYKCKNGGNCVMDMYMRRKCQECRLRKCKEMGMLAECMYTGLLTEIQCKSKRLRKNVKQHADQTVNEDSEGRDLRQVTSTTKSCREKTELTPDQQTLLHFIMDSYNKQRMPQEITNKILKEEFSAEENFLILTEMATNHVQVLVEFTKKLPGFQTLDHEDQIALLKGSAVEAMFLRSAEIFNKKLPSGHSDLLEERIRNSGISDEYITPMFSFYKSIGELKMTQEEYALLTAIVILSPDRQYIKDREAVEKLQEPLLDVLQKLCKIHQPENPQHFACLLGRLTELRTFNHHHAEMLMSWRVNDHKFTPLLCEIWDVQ

As for `C=CC(=O)OCCCCCCCC`, the Potency entry in assay [1], in assay [2], in assay [3], in [4], in [5] and in [6] was “inactive” in each case. The Potency result in [7] and in [8] was “inactive” each time.

With `O=C1Nc2ccccc2C1(c1ccc(O)cc1)c1ccc(O)cc1`, the Potency entry in assay [1], in assay [2], in assay [3], in assay [4], in [5] and in assay [6] was “inactive” in each case. The Potency result in [7] and in assay [8] was “inactive” each time.

For the compound `Cc1ccc(-c2cc(C(F)(F)F)nn2-c2ccc(S(N)(=O)=O)cc2)cc1`, the Potency in assay [1] is 54.9 µM (active). For the same compound, the Potency entry in assay [2], in assay [3], in assay [5] and in assay [6] was “inactive” in each case.

As for `C/C=C/c1ccc(OCC)c(O)c1`, the Potency result in assay [1], in assay [2], in assay [3], in assay [4], in [5] and in assay [6] was “inactive” throughout. Also, the Potency result in assay [7] and in assay [8] was “inactive” throughout.

Take `NNCCc1ccccc1`: the Potency result in assay [1], in assay [2], in assay [3], in assay [4], in [5] and in [6] was “inactive” throughout. Further, the Potency entry in assay [7] and in assay [8] was “inactive” each time.

On to `CCCNC(C)C(=O)Nc1ccccc1C` (stereo not given), for which the Potency entry in assay [1], in assay [2], in assay [3], in [4], in assay [6] and in assay [7] was “inactive” throughout. Moreover, the Potency entry in assay [8] was “inactive”.

Consider `CC(C)(C)c1cc(C(C)(C)C)c(O)c(C(C)(C)C)c1`, for which, in assay [1], the Potency is 49 µM (active). The Potency entry in assay [2], in assay [3], in assay [4], in [9] and in [6] was “inactive” in each case.

Take `C[N+]1([O-])CCOCC1`: the Potency entry in [1], in assay [2], in [3], in assay [4], in assay [5] and in assay [6] was “inactive” in each case. Also, the Potency result in assay [7] and in assay [8] was “inactive” in each case.

As for `CC1COC(=O)O1` (stereo not given), the Potency entry in [1], in assay [2], in assay [3], in assay [10], in assay [5] and in [9] was “inactive” each time. For the same compound, the Potency entry in assay [6], in assay [7] and in assay [8] was “inactive” throughout.

Turning to `[Cl][In]([Cl])[Cl]`, the Potency result in assay [1], in assay [2], in assay [3], in [4], in [5] and in assay [6] was “inactive” each time. In addition, the Potency entry in assay [7] was “inactive”.

On to `CC(COc1ccccc1)N(CCCl)Cc1ccccc1` (stereo not given), for which the Potency result in [1], in assay [2], in assay [3], in assay [4], in assay [6] and in [7] was “inactive” each time. The Potency result in assay [8] is “inactive”. Further, the Potency in [5] is 49 µM (active) and inactive.

For the compound `CCN1CCCC1CNC(=O)c1cc(S(=O)(=O)CC)c(N)cc1OC` (stereo not given), the Potency result in assay [1], in assay [2], in [3], in assay [4], in assay [5] and in [6] was “inactive” in each case. Besides, the Potency result in assay [7] and in assay [8] was “inactive” each time.

Turning to `CCC[C@H](N[C@@H](C)C(=O)N1[C@H](C(=O)O)C[C@@H]2CCCC[C@@H]21)C(=O)OCC`, the Potency result in [1], in assay [2], in assay [3], in assay [10], in assay [5] and in [9] was “inactive” throughout. Also, the Potency entry in [6] and in [8] was “inactive” throughout.

Regarding `NC12CC3CC(CC(C3)C1)C2`, the Potency entry in [1], in [2], in assay [3], in assay [4], in assay [5] and in assay [6] was “inactive” throughout. In assay [7], the Potency entry is “inactive”.

As for `CC(C)CCOC(=O)c1ccc(N(C)C)cc1`, the Potency entry in [1], in assay [2], in assay [3], in [4], in assay [5] and in assay [6] was “inactive” each time. For the same compound, the Potency result in [7] and in assay [8] was “inactive” throughout.

With `O=C(O)CCc1ccccc1`, the Potency entry in assay [1], in assay [2], in assay [3], in assay [4], in [5] and in assay [6] was “inactive” throughout. For the same compound, the Potency entry in assay [7] is “inactive”.

Consider `C1COC(NC(C2CC2)C2CC2)=N1`, for which the Potency result in assay [1], in assay [2], in assay [3], in assay [4], in assay [5] and in assay [6] was “inactive” each time. Further, the Potency entry in assay [8] is “inactive”.

In the case of `COc1nc(C)nc(Cl)c1NC1=NCCN1`, the Potency result in [1], in assay [2], in [3], in assay [4], in assay [5] and in assay [6] was “inactive” throughout. Further, the Potency result in assay [7] and in assay [8] was “inactive” in each case.

`CC(C)(O)CCC(C)(C)O`: the Potency result in assay [1], in assay [2], in assay [3], in assay [4], in assay [5] and in [6] was “inactive” in each case. Also, the Potency entry in assay [7] and in [8] was “inactive” in each case.

Consider `CC[C@]1(O)C[C@@H]2CN(CCc3c([nH]c4ccccc34)[C@@](C(=O)OC)(c3cc4c(cc3OC)N(C)[C@H]3[C@@](O)(C(=O)OC)[C@H](OC(C)=O)[C@]5(CC)C=CCN6CC[C@]43[C@@H]65)C2)C1`, for which the Potency result in assay [1], in [2], in assay [3], in assay [4], in [5] and in assay [6] was “inactive” throughout. Further, the Potency result in assay [7] and in assay [8] was “inactive” throughout.

As to `COC(=O)c1cccc(C(=O)OC)c1`, the Potency entry in assay [1], in assay [2], in assay [3], in assay [4], in [5] and in [6] was “inactive” each time. Moreover, the Potency result in assay [7] and in [8] was “inactive” each time.

On to `O=C(Cl)c1cccc(C(=O)Cl)c1`, for which the Potency entry in assay [1], in assay [2], in [3], in assay [4], in [5] and in assay [6] was “inactive” throughout. For the same compound, the Potency entry in [7] and in [8] was “inactive” each time.

On to `CO[Si](OC)(OC)c1ccccc1`, for which the Potency entry in assay [1], in assay [2], in assay [3], in assay [4], in assay [5] and in assay [6] was “inactive” each time. For the same compound, the Potency result in assay [8] is “inactive”.

Consider `O=Cc1ccc(Cl)cc1`, for which the Potency result in assay [1], in assay [2], in assay [3], in [4], in assay [5] and in assay [6] was “inactive” each time. Moreover, the Potency entry in assay [7] and in [8] was “inactive” each time.

`OCCOCCN1CCN(C(c2ccccc2)c2ccc(Cl)cc2)CC1` (stereo not given): the Potency result in assay [1], in assay [2], in assay [4], in assay [5], in [6] and in [7] was “inactive” each time. Also, in assay [8], the Potency result was “inactive”. In [3], the Potency was 43.1 µM (active).

The values are drawn from PubChem BioAssay (Tox21).
